In PubChem BioAssay one finds composite z-score and z-score data, which are given here for five compounds.

Calls of active or inactive are those of the source.

Assay [1] in a line: small molecules captured by biotinylated probe aFSTL3 – biochemical, small-molecule microarray, fluorescence 635/667, stem cell growth factor project, primary screen (AID 1064).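 Also: measures binding of the biotinylated anti-FSTL3 antibody to printed compounds.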 The note with it: higher = more signal.
The nature of assay [2]: binders from COS7 lysate, DM2A8 probe, primary screen, torsin A project, cell lysate, small-molecule microarray, fluorescence 635/667 (AID 1065). The note with it: higher = more signal, COS7 lysate expressing mutant human TOR1A.
A short description of assay [3]: small molecules captured by biotinylated probe aFGF2 – biochemical, small-molecule microarray, fluorescence 635/667, stem cell growth factor project, primary screen (AID 1067).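 Also: measures binding of biotinylated aFGF2 protein to printed compounds on slides; z-score merges feature fluorescence and signal-to-noise across triplicate slides.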 The note with it: higher = more signal.
Assay [4] can be described thus: small molecules captured by biotinylated probe aFGF10 – biochemical, small-molecule microarray, fluorescence 635/667, stem cell growth factor project, primary screen (AID 1071).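 Also: score merges 667 nm spot intensity and signal to noise from triplicate slides.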 The conditions noted are these: higher = more signal.
The target in assay [5] is Neurogenic locus notch homolog protein 2 (Homo sapiens) (UniProt Q04721). In words: small molecules binding Notch2 protein – biochemical, small-molecule microarray, 635 nm fluorescence, stem cell growth factors, primary screen (AID 1073). The note with it: higher = more signal.
For assay [6], the target named is Pro-neuregulin-1, membrane-bound isoform (Homo sapiens) (UniProt Q02297). In words: small molecules binding neuregulin-1 protein – biochemical, small-molecule microarray, fluorescence 635/667, psychiatric disease protein project, primary screen (AID 1075).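 Also: score combines 667 nm spot fluorescence with signal to noise.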 The conditions noted are these: NRG1 binding, 635 nm fluorescence, higher = more signal.
Chain of Pro-neuregulin-1, membrane-bound isoform (Homo sapiens) (Q02297 whole entry, looked up, the tested form may be a part, canonical isoform): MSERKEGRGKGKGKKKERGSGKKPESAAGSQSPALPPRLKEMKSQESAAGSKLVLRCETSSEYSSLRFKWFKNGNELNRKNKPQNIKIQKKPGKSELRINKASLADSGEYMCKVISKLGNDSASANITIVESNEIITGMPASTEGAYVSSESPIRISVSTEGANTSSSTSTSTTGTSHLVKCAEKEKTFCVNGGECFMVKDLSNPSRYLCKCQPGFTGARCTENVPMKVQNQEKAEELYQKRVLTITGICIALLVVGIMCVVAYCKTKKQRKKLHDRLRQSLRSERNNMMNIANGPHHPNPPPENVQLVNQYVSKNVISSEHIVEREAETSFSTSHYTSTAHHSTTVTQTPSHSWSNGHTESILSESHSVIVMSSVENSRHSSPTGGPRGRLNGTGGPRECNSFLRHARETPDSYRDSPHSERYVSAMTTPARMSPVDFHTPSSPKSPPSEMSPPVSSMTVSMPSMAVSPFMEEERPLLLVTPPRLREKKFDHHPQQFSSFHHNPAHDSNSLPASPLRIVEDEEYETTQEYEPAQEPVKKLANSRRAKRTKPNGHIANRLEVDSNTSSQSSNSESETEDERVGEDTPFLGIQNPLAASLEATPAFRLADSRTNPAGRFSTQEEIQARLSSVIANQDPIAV
Assay [7] concerns Neuregulin-1 EGF-like domain. In words: small molecules binding NRG1 EGF domain – biochemical, small-molecule microarray, 635 nm fluorescence, primary screen (AID 1081).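 Also: binding of the protein to compounds printed on small-molecule microarray slides.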 The note with it: higher = more signal.
A short description of assay [8]: FRG1 expression reporter modulators in myotubes – cell-based, C2C12 myotubes, firefly/Renilla luciferase, luminescence, FRG1 inhibition for FSHD, primary screen (AID 1084). The conditions noted are these: FRG1 promoter luciferase, higher = more signal, called active from +8 up or from −8 down.
A short description of assay [9]: small molecules captured by biotinylated probe aFST – biochemical, small-molecule microarray, fluorescence 635/667, stem cell growth factor project, primary screen (AID 1086).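 Also: score merges 667 nm fluorescence with signal-to-noise of each printed compound spot.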 The conditions noted are these: higher = more signal.
Assay [10] in a line: binders of probe aHhip on microarray, primary screen, stem cell growth factor project, biochemical, small-molecule microarray, fluorescence 635/667 (AID 1087).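 Also: score merges spot fluorescence at 667nm with spot signal to noise ratio.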 The conditions noted are these: higher = more signal.
The test system of assay [11] is PRMT1 (protein arginine N-methyltransferase 1). In words: small molecules binding arginine methyltransferase PRMT1 – biochemical, small-molecule microarray, 635 nm fluorescence, primary screen (AID 1088).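 Also: binding of Prmt1 protein to compounds spotted on small-molecule microarray slides.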 The conditions noted are these: higher = more signal.
Assay [12] is described as follows: growth effects on S. cerevisiae YJM789 – YJM789 clinical isolate, OD600, 24 h, basal, primary screen (AID 1089).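 Also: growth of clinical yeast isolate S. cerevisiae YJM 789 seeded 1000 cells per well; test concentration not given here.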 The note with it: higher = more signal, called active from +8 up or from −8 down.
The nature of assay [13]: S. pombe growth modifiers, basal conditions – strain 972, OD600, 24 h, no modulator, primary screen (AID 1090).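 Also: basal condition with compound alone and no growth modifier present; test concentration not given here.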 The note with it: S. pombe 972 growth, higher = more signal, called active from +8 up or from −8 down.
A short description of assay [14]: budding yeast growth modifiers under rapamycin – strain BY4716, OD600, 96 h, primary screen (AID 1091). Also: test concentration not given here. The conditions noted are these: S. cerevisiae BY4716 + rapamycin, higher = more signal, called active from +8 up or from −8 down.
The target in assay [15] is Torsin-1A-interacting protein 2 (Homo sapiens) (UniProt Q8NFQ8). In words: small molecules binding lysate-expressed LULL1 – cell lysate, human LULL1 lysate, 635/667 nm fluorescence, primary screen (AID 1092).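 Also: probe is lysate of COS7 cells overexpressing human LULL1; score merges per-feature 667 nm fluorescence with signal-to-noise.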 The conditions noted are these: small-molecule microarray, hLULL1 lysate binding, 635 nm fluorescence; higher = more signal.
Chain of Torsin-1A-interacting protein 2 (Homo sapiens) (Q8NFQ8 whole entry, looked up): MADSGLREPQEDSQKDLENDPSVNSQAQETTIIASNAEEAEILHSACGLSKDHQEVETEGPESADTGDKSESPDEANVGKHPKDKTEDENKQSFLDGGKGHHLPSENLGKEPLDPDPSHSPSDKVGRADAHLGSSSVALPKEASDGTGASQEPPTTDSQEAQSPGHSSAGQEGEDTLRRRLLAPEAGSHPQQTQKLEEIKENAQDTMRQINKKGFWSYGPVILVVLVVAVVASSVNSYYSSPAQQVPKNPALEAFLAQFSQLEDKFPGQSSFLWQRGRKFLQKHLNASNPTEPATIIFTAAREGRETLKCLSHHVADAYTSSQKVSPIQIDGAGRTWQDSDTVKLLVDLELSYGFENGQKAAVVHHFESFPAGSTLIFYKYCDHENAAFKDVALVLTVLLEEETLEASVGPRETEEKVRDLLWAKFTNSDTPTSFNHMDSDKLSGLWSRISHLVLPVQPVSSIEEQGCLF
Assay [16] can be described thus: optical density change of DRC41 E. coli – strain DRC41, OD650, 24 h, E. coli filamentation project, primary screen (AID 1093).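 Also: MC1000 strain lacking acrAB efflux and sulA so SOS filamentation is blocked; test concentration not given here.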 The conditions noted are these: E. coli DRC41 growth, higher = more signal, called active from +8 up or from −8 down.
The nature of assay [17]: probe aLefty2 binding to arrayed compounds – biochemical, biotinylated probe, 635/667 nm fluorescence, primary screen (AID 1094).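 Also: score merges spot fluorescence near 667 nm with spot signal-to-noise ratio.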 The note with it: small-molecule microarray, higher = more signal.
Assay [18] relates to Noggin (protein binding on small-molecule microarray). In words: small molecules binding Noggin protein – biochemical, 635/667 nm fluorescence, primary screen (AID 1095).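 Also: score merges 667 nm feature fluorescence with signal to noise over triplicate slides.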 The conditions noted are these: 635 nm fluorescence, higher = more signal.
Assay [19] has as its target Neurogenic locus notch homolog protein 3 (Homo sapiens) (UniProt Q9UM47). In words: small molecules binding NOTCH3 protein – biochemical, 635/667 nm fluorescence, primary screen (AID 1096). The conditions noted are these: small-molecule microarray, 635 nm fluorescence, higher = more signal.
Assay [20] is described as follows: probe aEGFR binding to arrayed compounds – biochemical, biotinylated probe, 635/667 nm fluorescence, primary screen (AID 1097).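 Also: probe is a biotinylated anti-EGFR antibody binding compounds printed on slides; score combines fluorescence near 667 nm and signal to noise of each spot.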 The conditions noted are these: small-molecule microarray, higher = more signal.

Chain of Neurogenic locus notch homolog protein 3 (Homo sapiens) (Q9UM47 whole entry, looked up): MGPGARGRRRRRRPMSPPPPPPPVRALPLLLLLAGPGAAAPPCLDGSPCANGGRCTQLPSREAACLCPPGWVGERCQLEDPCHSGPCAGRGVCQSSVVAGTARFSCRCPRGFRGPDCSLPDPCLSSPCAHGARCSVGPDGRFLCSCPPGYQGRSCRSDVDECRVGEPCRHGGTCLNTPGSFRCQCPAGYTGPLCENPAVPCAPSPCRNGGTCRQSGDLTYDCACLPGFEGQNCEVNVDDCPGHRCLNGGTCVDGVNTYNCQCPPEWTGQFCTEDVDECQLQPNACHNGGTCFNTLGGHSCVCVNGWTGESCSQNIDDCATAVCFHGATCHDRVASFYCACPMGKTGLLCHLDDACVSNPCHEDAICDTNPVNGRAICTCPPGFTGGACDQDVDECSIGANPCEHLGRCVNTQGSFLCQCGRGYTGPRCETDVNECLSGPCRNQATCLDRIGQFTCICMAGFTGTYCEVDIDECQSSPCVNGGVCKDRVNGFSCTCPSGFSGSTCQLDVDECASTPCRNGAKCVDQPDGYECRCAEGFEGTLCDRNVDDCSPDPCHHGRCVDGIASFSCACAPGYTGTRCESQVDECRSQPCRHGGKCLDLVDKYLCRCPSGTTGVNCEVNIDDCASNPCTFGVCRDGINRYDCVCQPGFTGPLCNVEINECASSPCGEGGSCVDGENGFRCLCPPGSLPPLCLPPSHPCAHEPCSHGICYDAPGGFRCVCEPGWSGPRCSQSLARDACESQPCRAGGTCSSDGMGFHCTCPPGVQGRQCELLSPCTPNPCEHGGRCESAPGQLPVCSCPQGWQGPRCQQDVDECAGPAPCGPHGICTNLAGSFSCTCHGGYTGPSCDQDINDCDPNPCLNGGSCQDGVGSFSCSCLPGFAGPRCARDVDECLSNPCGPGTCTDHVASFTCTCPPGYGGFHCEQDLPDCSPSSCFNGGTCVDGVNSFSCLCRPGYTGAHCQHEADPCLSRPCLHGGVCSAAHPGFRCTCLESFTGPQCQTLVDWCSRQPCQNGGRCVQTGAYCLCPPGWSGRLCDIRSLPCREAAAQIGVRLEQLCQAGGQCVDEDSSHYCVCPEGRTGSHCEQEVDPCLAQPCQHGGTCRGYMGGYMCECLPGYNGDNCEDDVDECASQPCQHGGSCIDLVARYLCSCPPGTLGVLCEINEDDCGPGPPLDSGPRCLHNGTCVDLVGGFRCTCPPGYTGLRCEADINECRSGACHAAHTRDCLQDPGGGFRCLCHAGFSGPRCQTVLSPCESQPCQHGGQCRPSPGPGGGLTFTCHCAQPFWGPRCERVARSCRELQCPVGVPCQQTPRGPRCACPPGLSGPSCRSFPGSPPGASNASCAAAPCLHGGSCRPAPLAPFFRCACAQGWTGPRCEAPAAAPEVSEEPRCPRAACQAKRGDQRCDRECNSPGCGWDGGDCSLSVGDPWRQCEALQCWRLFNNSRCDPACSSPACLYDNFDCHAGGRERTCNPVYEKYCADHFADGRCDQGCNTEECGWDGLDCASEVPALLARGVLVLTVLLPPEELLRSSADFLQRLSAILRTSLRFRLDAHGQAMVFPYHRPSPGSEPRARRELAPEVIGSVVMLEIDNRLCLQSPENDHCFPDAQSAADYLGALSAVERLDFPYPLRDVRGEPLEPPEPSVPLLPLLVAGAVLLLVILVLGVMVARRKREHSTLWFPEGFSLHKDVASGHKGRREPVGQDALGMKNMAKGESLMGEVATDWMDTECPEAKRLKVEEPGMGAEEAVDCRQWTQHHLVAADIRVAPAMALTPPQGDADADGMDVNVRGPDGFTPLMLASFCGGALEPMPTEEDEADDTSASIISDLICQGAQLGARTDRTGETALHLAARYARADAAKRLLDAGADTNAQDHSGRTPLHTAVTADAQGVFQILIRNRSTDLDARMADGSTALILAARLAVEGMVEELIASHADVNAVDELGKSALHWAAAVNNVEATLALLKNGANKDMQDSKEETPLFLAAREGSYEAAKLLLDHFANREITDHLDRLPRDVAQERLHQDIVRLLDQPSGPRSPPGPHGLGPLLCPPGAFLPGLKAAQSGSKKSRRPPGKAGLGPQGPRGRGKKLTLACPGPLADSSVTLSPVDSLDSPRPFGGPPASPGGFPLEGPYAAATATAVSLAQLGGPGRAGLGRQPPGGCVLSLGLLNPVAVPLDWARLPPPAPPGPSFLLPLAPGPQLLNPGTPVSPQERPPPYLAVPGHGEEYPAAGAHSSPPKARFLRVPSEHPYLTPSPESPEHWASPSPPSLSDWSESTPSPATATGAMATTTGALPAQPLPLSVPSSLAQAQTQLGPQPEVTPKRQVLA

For `CCOc1cc(C(O)C2C=CC3C(=O)N(c4ccccc4)C(=O)C3N2Nc2ccc(C(C)C)cc2)ccc1O` (stereo not given), the composite z-score is 0.0696 in assay [1]; 0.201 in assay [2]; -0.0254 in [3]; 0.707 in assay [4]; 1.52 in assay [5]; 1.36 in [6]. Moreover, the composite z-score in [7] is 1.31; in [9] it was 1.17; in assay [10] it was -0.0237; in [11], 1.55; in assay [15], 3.42; in [17], 0.0261. Besides, the composite z-score was 0.107 in assay [18], 1.1 in assay [19] and -0.0581 in assay [20]. Further, the z-score in [8] was 0.698 (inactive); in assay [12] it was 0.471 (inactive); in assay [13], -1.28 (inactive); in assay [14], 0.597 (inactive); in assay [16], -1.14 (inactive).

In the case of `C=CC[C@]1(C(N)=O)N=C(c2ccc(OCCCO)cc2)O[C@H]1c1ccccc1`, the composite z-score in assay [1] is 0.966; in [2], -0.148; in assay [3] it was -0.0286; in assay [4] it was -0.0773; in [5], 0.494; in [6], 1.92. Besides, the composite z-score in [7] is 1.29; in assay [9], -0.0521; in assay [10], -0.0296; in [11], 0.243; in [15], 2.17; in assay [17] it was 0.0493. The values for the composite z-score in [18], in assay [19] and in assay [20] were 0.201, -0.674 and -0.165, respectively. In addition, the z-score was -1.59 (inactive) in [8]; -0.52 (inactive) in assay [12]; -0.0257 (inactive) in assay [13]; -0.953 (inactive) in [14]; 0.0588 (inactive) in assay [16].

Take `C=C(CCCC)/C(=C/C[C@H](OC(=O)c1ccncc1)c1ccc(OCCO)cc1)c1cc(C(=O)OC)ccc1OC`: the composite z-score in [1] was -0.126; in assay [2], 0.123; in assay [3] it was -0.031; in [4], 1.15; in assay [5] it was 0.563; in assay [6] it was 0.348. Further, the composite z-score in [7] is 1.01; in [9] it was -0.348; in assay [10] it was -0.195; in [11], 0.834; in [15] it was 1.27; in assay [17], -0.187. The composite z-score is -0.395 in [18], -0.0191 in assay [19] and 0.689 in assay [20]. Moreover, the z-score in assay [8] was 31.6 (active); in assay [12], 0.992 (inactive); in assay [13], -0.78 (inactive); in [14], -0.676 (inactive); in [16], 0.987 (inactive).

Regarding `C#CCN1[C@@H](Cc2ccc(O)cc2)C(=O)O[C@H](Cc2ccccc2)[C@@H]1/C=C/C1CC1`, the composite z-score in [1] was -0.353; in [2] it was 0.336; in assay [3], -0.142; in assay [4], 0.199; in assay [5], -0.586; in [6], -0.37. In addition, the composite z-score in assay [7] is 0.207; in assay [9], 0.0959; in assay [10] it was -0.279; in [11] it was -0.193; in assay [15], 0.602; in assay [17], -0.144. For the same compound, the composite z-score in assay [18] was -0.204; in [19], -0.139; in [20] it was -0.0081. Moreover, the z-score was -3.33 (inactive) in [8]; -0.257 (inactive) in [12]; -4.95 (inactive) in [13]; 1.09 (inactive) in assay [14]; -0.495 (inactive) in [16].

On to `COc1cc(OC)c(C(O)C2C=CC3C(=O)NC(=O)C3N2Nc2ccccn2)cc1Br` (stereo not given), for which the composite z-score was 0.159 in assay [1]; 0.56 in [2]; -0.0494 in assay [3]; 0.561 in assay [4]; 1.24 in assay [5]; 1.48 in assay [6]. Besides, the composite z-score in assay [7] was 1.44; in assay [9], 0.0594; in assay [10] it was -0.141; in [11] it was 1.49; in assay [15], 0.645; in assay [17] it was 0.0917. For the same compound, the composite z-score in [18] was determined as 0.458; in assay [19] it was 0.716; in assay [20] it was 0.131. Also, the z-score in assay [8] is 1.21 (inactive); in assay [12], -0.0137 (inactive); in assay [13] it was -0.289 (inactive); in [14], 0.204 (inactive); in assay [16] it was -0.564 (inactive).
